HCV inh – blocks hepatitis C virus | Huh7.5.1 HCVcc-Cre infection, luciferase reporter, 44 h | Potency, µM (series often up to 41.8 µM), inactives show top-dose activity change, negative = inhibition, actives largely listed as inhibitors | 340,000 compounds, 3.4% hits | AID 651820; note: potency is the fitted concentration of half-maximal effect; % is set by controls: 0 for no effect and ±100 for the full control effect
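Seed cells (1,000/well) for 4 h; treat with compound and infect with HCVcc-Cre, moi about 0.5. Incubate 44 h, then detect luciferase activity.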
HCMV inh – blocks human cytomegalovirus replication; 410,000 compounds, 4.5% hits; AID 1259415; HFF cells, HCMV-luciferase reporter, 72 h; active compounds read low; activity change, negative = inhibition, % at 57.5 µM; in the data active = activity change below about -60%; inconclusive = no clear call, values can overlap the other calls; inactive = above about -39%; note: % is set by controls: 0 for no effect and ±100 for the full control effect
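Cell-based, HFFs, 1000 cells/well, 16 h 37C; cpds in DMSO + HCMV-luc, MOI 1 PFU/cell; 72 h 37C; OneGlo luminescence after 5 min RT; norm. to buffer vs Salinomycin 10uM.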
Pf growth 48h – inhibits P. falciparum growth in the first generation, 48 h | P. falciparum luciferase growth in erythrocytes, 48 h | 310,000 compounds, 5.9% hits | AID 504832 | Potency, µM (highest dose often 28.7 µM), without a hit: at the top dose activity change, negative = inhibition, actives largely listed as inhibitors; note: potency is the fitted concentration of half-maximal effect; % is set by controls: 0 for no effect and ±100 for the full control effect
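In quantitative HTS format, infected erythrocytes bearing luciferase-reporter parasites were treated for a single generation at 37 C. Luminescence after adding detection reagent served as the growth measure.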
CHX counter – counter-screen hit for Shiga toxin inhibitors, cycloheximide. 300,000 compounds, 12% hits. max response, %. cell reporter, cycloheximide protein synthesis inhibition counterscreen; in the data active = max response mostly above about 13%, no sharp cut-off; inactive = mostly below about 14%; note: read at 38.3 µM for the half of the compounds with a filed dose; 0% is about no effect
Shiga toxin inh – inhibitors of Shiga toxin in Vero cells; Vero cells, Shiga toxin protein synthesis inhibition reporter; inhibition, % at 38.7 µM; 290,000 compounds, 9.2% hits; AID 2315; in the data active = inhibition mostly above about 28%, no sharp cut-off; inactive = mostly below about 43%; note: 0% is about no effect
Pf growth 96h – P. falciparum growth inhibition at 96 hours; P. falciparum luciferase reporter growth, 96 h; Potency, µM (highest dose often 28.7 µM), for inactives: top-dose activity change, negative = inhibition, hits mostly inhibitors; 320,000 compounds, 6.9% hits; note: potency is the fitted concentration of half-maximal effect; % is set by controls: 0 for no effect and ±100 for the full control effect
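Cell-based qHTS: luciferase-tagged P. falciparum in erythrocytes (2% hematocrit, 0.05% parasitemia final) incubated with compounds for 96 hours, 37 C, 5% CO2; luciferase detection reagent then added and luminescence measured.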
* marks the source's active call; other numbers are inactive results; ? = inconclusive; . = no result shown; ! = not confirmed by another sample; [ ] = another dose, or the depositor's remark. The list is not random: actives were taken first. Their share in the collection is about 21%. Unless noted, calls come from the whole dose curve; as a rule, active = well fitted inhibition curve with a large enough effect; inconclusive = small, poorly fitted or top-dose-only effect, or another doubt; inactive = no such curve, though single readings can be large or run the other way.

SMILES | HCV inh | HCMV inh | Pf growth 48h | CHX counter | Shiga toxin inh | Pf growth 96h
C=CCOc1ccccc1CN1CCCN(C)CC1 | 10.5% | -8.1 | 6.2% | -2.2 | -2.5 | 53.7%
O=c1cc(O)c(-c2ccc(Cl)c(Cl)c2)c(Cl)[nH]1 | 10.2% | 37.0 | -0.9% | -2.0 | 4.2 | 0.1%
COc1ccc(Cl)cc1C(=O)NNC(=O)CNC(=O)c1ccco1 | 4.9% | -99.2* | . | . | . | .
CCCCCCNC(=O)c1cn(CC)c2cc(N3CCN(C)CC3)c(F)cc2c1=O | 10µM* | 1.7 | 4.65µM* | -4.4 | -8.8 | 2.62µM*
CC(NC(=O)C(=O)c1cn(CC(=O)N2CCOCC2)c2ccccc12)c1ccccc1 (centres undefined) | -3.0% | -5.4 | 0.7% | -10.0 | 9.7 | ?
COc1ccc(CNc2oc(COc3ccccc3Cl)nc2C#N)cc1 | ? | 8.6 | . | 0.1 | 16.5 | 1.47µM*
Cc1csc(-c2cc(C(=O)NCc3ccc(F)cc3)n[nH]2)c1 | . | -64.1* | . | . | . | .
CCOc1ccc2c(c1)[N+](C)(C)C(C)(C)C=C2C | 0.5% | ? | 1.17µM* | -3.2 | -10.4 | -23.9%
CSc1nc2ccc(NC(=O)CS(=O)(=O)c3ccccc3)cc2s1 | . | -26.3 | . | . | . | .
COc1ccc(Nc2nc(C(=O)NCc3ccco3)cs2)cc1 | ? | -6.9 | ? | 13.8* | 44.0 | ?
Nn1cc(-c2ccccc2)nc1SCC(=O)N1CCN(S(=O)(=O)c2ccc3ccccc3c2)CC1 | -3.7% | -12.3 | 9.28µM* | -2.1 | -16.5 | .
Cc1cccc(NC(=O)C2CCN(S(=O)(=O)c3c(C)[nH]c(=O)[nH]c3=O)CC2)c1 | 21.7% | 14.8 | 46.3% | -2.1 | -27.3 | 13.1µM*
CCOC(=O)Cc1cnc(NC(=O)CSc2nc(C)cc(C)n2)s1 | -14.6% | 1.4 | 1.0% | 2.3 | -7.9 | 10.4µM*
CCOC(=O)N1CCN(Cc2nc3cc(NC(C)=O)ccc3n2C(C)C)CC1 | . | 69.0 | . | . | . | .
COc1cccc(NC(=S)N(CCc2nc3cc(C)c(C)cc3[nH]2)Cc2cccnc2)c1 | -11.8% | 15.6 | ? | -0.8 | -6.8 | 11.7µM*
Cc1cccc([C@@H]2[C@@H]3C(=O)N(Cc4ccccc4)C(=O)[C@@H]3[C@]3(Cc4ccc(Cl)cc4)C(=O)N(c4cccc(Br)c4)C(=O)N23)c1 | 3.2% | -15.9 | ? | -3.8 | -2.4 | ?
Cc1cc(C)cc(N2CC(O)=C(c3nc4ccccc4c(=O)[nH]3)C2=N)c1 | 22.4µM* | -10.4 | 28.3% | 0.6 | -3.4 | 2.4%
NC(=NCc1ccco1)NC(=O)c1ccc(Cl)cc1 | -4.3% | 17.5 | 44.1% | 25.5* | 76.2* | 3.3%
CCOC(=O)c1cc(NC(=O)C2C3C=CC(O3)C2C(=O)O)cc(C(=O)OCC)c1 (centres undefined) | -14.7% | 29.7 | ? | 0.3 | -7.5 | 11.7µM*
Cc1nc2ccccc2c(=O)n1NC(=O)c1ccco1 | -19.0% | 6.4 | -9.9% | 1.4 | -2.2 | -5.8%
O=C(NCc1ccccc1)C1CCCN(S(=O)(=O)c2ccc(Br)cc2)C1 (centres undefined) | -10.1% | -25.3 | -30.4% | -0.9 | 8.1 | 0.294µM*
C[C@]12O[C@H](C[C@]1(O)CO)n1c3ccccc3c3c4c(c5c6ccccc6n2c5c31)CNC4=O | . | . | 0.169µM* | . | . | 0.151µM*
Cc1cccc(-c2nc3c4ccccc4nc(N4CCN(c5ccc(F)cc5)CC4)n3n2)c1 | . | 18.1 | . | . | . | .
Cc1ccc2nc3ccc(N4CCCCCCC4)nn3c(=O)c2c1 | -5.6% | 41.8 | 40.1% | 28.1* | 56.3* | .
Cc1cccc(-n2c(C)nc3cc(C(=O)NC4CCCCCC4)ccc32)c1 | . | -15.9 | . | . | . | .
SMILES | HCV inh | HCMV inh | Pf growth 48h | CHX counter | Shiga toxin inh | Pf growth 96h
c1ccc(COc2ccc(CNCc3cccnc3)cc2)cc1 | -20.6% | -3.9 | -11.9% | 29.7* | 20.5 | ?
Cn1ncc(Cl)c1C(=O)Nc1cccc(Cl)c1 | -2.1% | 2.7 | 32.6% | 9.7 | 7.3 | 49.8%
Cc1ccc(-c2csc(C(O)c3ccc(F)cc3)n2)cc1C (centres undefined) | . | -10.2 | . | . | . | .
Cc1ccc(Cl)cc1N1CCN(C(=O)c2ccc(CN3CCOCC3)cc2)CC1 | 25.1µM* | 5.7 | ? | -6.5 | -17.1 | -19.8%
C[C@@H]1CCC(=O)N(C[C@@H](C)CSc2ccccc2)CC1 | 1.9% | -6.6 | 79.2% | 1.0 | 5.7 | -16.7%
CC1=C(C(=O)N(C)C)CC(CC(=O)NC2CCCC2)C(=O)N1CCC1=CCCCC1 (centres undefined) | . | 51.4 | . | . | . | .
COc1ccc(C(=O)CC(=O)c2ccc(F)cc2)cc1 | ? | 71.7 | . | . | . | .
O=C(Nc1nc(-c2ccco2)cs1)c1ccccc1 | -7.1% | 31.8 | . | 31.7* | 36.2 | 84.3%

Screening results as filed in PubChem.
